Data as given in PubChem BioAssay (NCATS).
A number with no mark means an inactive call. Inconclusive results are not listed. Activity calls are given as the source filed them. Unless noted, the call rests on the fitted dose curve; in most records, active means well fitted curve in either direction with a large enough effect (not every such curve was filed as active); inconclusive means small, poorly fitted or top-dose-only effect, or another doubt; inactive means flat fitted curve, though single readings scatter.

Experiments:
[1] = molecular target: Lysosomal acid glucosylceramidase (Homo sapiens) (UniProt P04062); assay: Glucocerebrosidase-p2 (AID 348; in the data active means potency below about 10 µM; further: potency means the concentration at half of the fitted maximal effect); conditions: purified GBA, blue fluorogenic substrate, 40 min
Procedure, shortened: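 Normal human glucocerebrosidase (0.2 nM) with blue fluorogenic substrate (80 uM final) in citrate/phosphate pH 5.9 with 10mM sodium taurocholate, 0.01% tween-20; 40 min RT, NaOH/glycine stop; fluorescence Ex 365/Em 440; AC50 from a titration from 0.6 nM upwards.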

[2] = AP1 Signaling Pathway (AID 357); conditions: ME-180 AP-1-bla reporter, EGF-induced, beta-lactamase ratio, 5 h; at 7.69 µM (top of the series) unless noted;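 further: ME-180 reporter cells stimulated with EGF at its EC50 level; on the % scale 0 is the no-effect control and ±100 the full control effect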
Procedure, shortened: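 Titration-series screen for positive or negative modulators of EC50 EGF-induced signaling in ME-180 cells carrying an AP-1-driven beta-lactamase reporter. After 5 hours at 37 degrees Celsius, CCF4 460nm/530nm emission ratio gave %Activity; AC50 values derived.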

[3] = molecular target: Cytochrome P450 1A2 (Homo sapiens) (UniProt P05177); assay: p450-cyp1a2 (AID 410; calls by dose curve; further: potency means the concentration at half of the fitted maximal effect;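 on activity change, negative = inhibition: -100% = full effect of reference inhibitor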); conditions: recombinant CYP1A2, luciferin-ME demethylation, luminescence; series mostly up to 11.4 µM
Procedure, shortened: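 Luminescent demethylation readout: Luciferin-ME (100uM, equal to Km) turned over by 20nM CYP1A2 for 60 min at room temperature after NADPH regeneration addition, following 10 min compound preincubation. Normalization used 57 uM furafylline as full inhibition.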

[4] = NFAT Signaling Pathway (AID 444); conditions: Jurkat NFAT-bla M1, carbachol, beta-lactamase ratio, 5 h; at 7.69 µM (top of the series) unless noted;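 further: carbachol stimulus at about its EC50 of 1 µM final; on the % scale 0 is the no-effect control and ±100 the full control effect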
Procedure, shortened: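 Read-out: CCF4 FRET ratio (460 nm/530 nm) after 1 h RT dye loading, used for %activity and AC50 from titration series. Cells: Jurkat NFAT-β-lactamase/M1 line, treated with compound plus 1 uM carbachol for 5 h, 37 °C.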

[5] = Stat Signaling Pathway (AID 446); conditions: ME-180 (cervical carcinoma) SIE beta-lactamase reporter, IL-6 stimulated, 5 h; at 7.69 µM (top of the series) unless noted;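 further: ME-180 cervical cancer cells given 40 pM IL-6 alongside compound; SIE-controlled beta-lactamase reporter measured as 460/530 nm FRET emission ratio; on the % scale 0 is the no-effect control and ±100 the full control effect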
Procedure, shortened: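 Emission at 460 and 530 nm (excitation 405 nm) reports SIE-controlled beta-lactamase in ME-180 cells. Cells received compound with 40 pM IL-6 for 5 hrs at 37 C; data scaled between 300 pM IL-6 and 125 nM JAK-inhibitor controls.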

[6] = molecular target: Glucocorticoid receptor (Homo sapiens) (UniProt P04150); assay: GR-GFP Redistribution (AID 450;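 active means compounds whose dose series gives a full or clear partial fitted curve of increased nuclear translocation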; further: potency means the concentration at half of the fitted maximal effect); conditions: U2OS GR-GFP nuclear translocation, laser cytometry, 2 h
[7] = molecular target: Glucocorticoid receptor (Homo sapiens) (UniProt P04150); assay: GR-EFC Redistribution (AID 451; calls by dose curve; further: potency means the concentration at half of the fitted maximal effect); conditions: CHO-K1 GR-EFC translocation, beta-gal luminescence, 2 h
Procedure, shortened: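 Translocation of GR-ED fusion to nuclear EA restores b-gal, read by luminescence after 1 h room-temperature detection. Engineered CHO-K1 biosensor cells, 1,000/well, exposed 2 h at 37 C to titrations up to 46 uM final.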

[8] = molecular target: Mitogen-activated protein kinase 10 (Mus musculus) (UniProt Q61831); assay: JNK3 AlphaScreen Assay (AID 530); conditions: JNK3 lysate, c-Jun phosphorylation; series mostly up to 11.4 µM;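 further: kinase came from lysate of stimulated human HepG2 cells; signal reports phosphorylation of biotinylated GST-cJun 1-79 at Ser73 with 10 µM ATP; on the % scale 0 is the no-effect control and ±100 the full control effect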
Procedure, shortened: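 qHTS titrations with 15 min compound pre-incubation before adding ATP (10 uM final). Read-out: AlphaScreen of Ser73-phosphorylated biotin-GST-cJun using HepG2 lysate JNK3 activated by IL-1β and TNFα.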

[9] = molecular target: 3',5'-cyclic-AMP phosphodiesterase 4B (Homo sapiens) (UniProt Q07343); assay: qHTS Assay for Inhibitors of PDE-IV (AID 607; active means well fitted activation curve with a large enough effect in the main read-out, with a control signal flat, not every such curve was filed as active; further: % of control where 0% means no effect); conditions: HEK293 ACTOne CNG channel cells, membrane potential fluorescence; series mostly up to 22.9 µM
Procedure, shortened: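 The readout is membrane depolarisation from a cAMP-sensing CNG channel, detected with a potential dye at ex 535/em 590. Cells were HEK293-derived (endogenous PDE-IV) at 1000 cells/well, titrated up to 22.9 uM final.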

Sequence of Lysosomal acid glucosylceramidase (Homo sapiens) (P04062 whole entry, looked up): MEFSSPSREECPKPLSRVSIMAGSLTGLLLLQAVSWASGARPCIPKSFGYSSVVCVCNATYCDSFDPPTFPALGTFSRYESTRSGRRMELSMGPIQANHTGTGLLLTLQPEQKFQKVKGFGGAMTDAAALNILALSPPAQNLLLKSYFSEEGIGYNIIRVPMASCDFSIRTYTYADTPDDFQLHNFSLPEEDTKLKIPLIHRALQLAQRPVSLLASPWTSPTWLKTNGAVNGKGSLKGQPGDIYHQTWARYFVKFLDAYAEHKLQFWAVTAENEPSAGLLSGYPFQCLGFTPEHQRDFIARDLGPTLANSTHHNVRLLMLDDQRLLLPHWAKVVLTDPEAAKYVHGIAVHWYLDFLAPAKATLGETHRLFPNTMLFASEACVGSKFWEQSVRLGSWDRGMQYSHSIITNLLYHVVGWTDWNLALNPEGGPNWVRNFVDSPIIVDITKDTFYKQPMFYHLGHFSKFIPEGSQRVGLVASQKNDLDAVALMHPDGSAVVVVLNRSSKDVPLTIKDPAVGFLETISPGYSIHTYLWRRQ
Sequence of Glucocorticoid receptor (Homo sapiens) (P04150 whole entry, looked up, the tested form may be a part): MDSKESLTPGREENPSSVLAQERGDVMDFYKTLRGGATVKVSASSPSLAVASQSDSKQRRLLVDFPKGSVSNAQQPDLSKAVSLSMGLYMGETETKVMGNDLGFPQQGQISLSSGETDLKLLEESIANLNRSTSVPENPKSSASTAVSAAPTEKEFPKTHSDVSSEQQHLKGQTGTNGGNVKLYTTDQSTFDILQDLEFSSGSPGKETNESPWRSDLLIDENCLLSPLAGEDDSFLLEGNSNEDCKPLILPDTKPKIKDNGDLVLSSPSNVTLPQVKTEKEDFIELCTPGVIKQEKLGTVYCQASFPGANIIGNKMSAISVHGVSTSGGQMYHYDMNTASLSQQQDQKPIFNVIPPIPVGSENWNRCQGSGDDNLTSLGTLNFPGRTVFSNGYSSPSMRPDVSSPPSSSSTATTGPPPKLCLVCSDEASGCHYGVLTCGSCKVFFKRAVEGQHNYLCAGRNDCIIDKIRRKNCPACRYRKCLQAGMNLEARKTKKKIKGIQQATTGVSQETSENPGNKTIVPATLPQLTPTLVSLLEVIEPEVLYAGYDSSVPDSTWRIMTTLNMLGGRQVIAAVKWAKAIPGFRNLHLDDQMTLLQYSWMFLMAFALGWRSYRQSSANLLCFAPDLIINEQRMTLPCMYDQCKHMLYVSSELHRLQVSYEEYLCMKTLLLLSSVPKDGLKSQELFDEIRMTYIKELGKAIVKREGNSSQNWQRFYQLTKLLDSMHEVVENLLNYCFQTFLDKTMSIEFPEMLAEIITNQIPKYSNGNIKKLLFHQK
Sequence of 3',5'-cyclic-AMP phosphodiesterase 4B (Homo sapiens) (Q07343 whole entry, looked up): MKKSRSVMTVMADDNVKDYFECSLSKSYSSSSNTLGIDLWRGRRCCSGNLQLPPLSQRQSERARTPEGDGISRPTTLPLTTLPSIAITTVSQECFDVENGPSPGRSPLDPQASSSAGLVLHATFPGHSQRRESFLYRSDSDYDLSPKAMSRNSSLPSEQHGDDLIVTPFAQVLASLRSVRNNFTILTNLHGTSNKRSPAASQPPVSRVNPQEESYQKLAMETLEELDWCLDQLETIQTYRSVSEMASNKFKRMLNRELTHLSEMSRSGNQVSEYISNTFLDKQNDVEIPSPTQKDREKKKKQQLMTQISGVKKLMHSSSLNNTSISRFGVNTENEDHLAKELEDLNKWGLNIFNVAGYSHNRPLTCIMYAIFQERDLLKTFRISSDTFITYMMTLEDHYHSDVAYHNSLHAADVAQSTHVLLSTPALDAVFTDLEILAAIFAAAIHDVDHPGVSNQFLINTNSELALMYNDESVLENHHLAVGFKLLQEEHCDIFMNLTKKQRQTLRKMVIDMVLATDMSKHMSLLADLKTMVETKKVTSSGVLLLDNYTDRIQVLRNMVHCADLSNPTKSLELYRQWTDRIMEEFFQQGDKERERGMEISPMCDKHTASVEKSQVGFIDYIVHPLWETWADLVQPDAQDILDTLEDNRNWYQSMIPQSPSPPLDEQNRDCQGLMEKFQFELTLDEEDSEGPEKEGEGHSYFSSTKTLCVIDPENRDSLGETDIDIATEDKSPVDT
Sequence of Cytochrome P450 1A2 (Homo sapiens) (P05177 whole entry, looked up): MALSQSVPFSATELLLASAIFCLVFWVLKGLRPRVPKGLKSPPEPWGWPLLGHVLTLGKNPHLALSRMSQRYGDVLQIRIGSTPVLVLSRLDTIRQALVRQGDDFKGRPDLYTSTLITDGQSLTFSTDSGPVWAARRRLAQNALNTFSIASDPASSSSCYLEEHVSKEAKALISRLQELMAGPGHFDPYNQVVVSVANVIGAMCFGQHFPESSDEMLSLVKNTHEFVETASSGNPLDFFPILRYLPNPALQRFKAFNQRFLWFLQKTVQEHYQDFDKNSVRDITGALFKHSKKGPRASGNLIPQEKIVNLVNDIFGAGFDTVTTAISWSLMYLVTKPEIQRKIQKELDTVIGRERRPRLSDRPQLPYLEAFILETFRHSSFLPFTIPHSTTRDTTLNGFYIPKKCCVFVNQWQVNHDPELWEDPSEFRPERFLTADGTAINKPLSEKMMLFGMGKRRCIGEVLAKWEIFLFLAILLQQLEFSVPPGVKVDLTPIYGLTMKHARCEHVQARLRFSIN

Compound | Potency [1] [µM] | activity change, negative = inhibition [2] [%] | activity change, negative = inhibition [3] | activity change, negative = inhibition [4] [%] | activity, negative = inhibition [5] [%] | Potency [6] [µM] | Potency [7] [µM] | Potency [8] | Potency [9] | Potency [3]
O=C(Nc1ccc2ncccc2c1)Nc1ccc2ncccc2c1 | > 11.4 | -16.2 | -28.5% [at 2.29 µM] | 21.4 | -14.3 | > 46 | > 9.22 | inactive | inactive | 
CC12CC[C@@H]3c4ccc(OP(=O)(O)O)cc4CCC3C1CCC2=O (stereo partly specified) | > 11.4 | 2.65 | -13.4% [at 2.29 µM] | 10.4 | -5.93 | > 46 | > 9.22 | inactive | inactive | 
Cc1ccc(N2CCN(CCC(=O)O)CC2)cc1 | > 11.4 | 4.25 |  | 2.05 | 2.74 | > 46 | > 9.22 | inactive | inactive | inactive
Cc1ncc(CN=Cc2ccc(Cl)cc2)c(N)n1 | > 11.4 | -0.312 |  | 23.1 | 3.08 | > 46 | > 9.22 | inactive | inactive | 5.01 µM (active)
N#CC1(Nc2ccc(-c3ccc(NC4(C#N)CCCC4)cc3)cc2)CCCC1 | > 11.4 | -7.74 |  | 14.8 | 19 | > 46 | > 9.22 | inactive | inactive | 3.16 µM (active)
c1c[nH]c(CN2CCN(Cc3ncc[nH]3)CC2)n1 | > 11.4 | 4.41 |  | -12.2 | -5.33 | > 46 | > 9.22 | inactive | inactive | inactive
CCO[P@]1(=O)OC[C@@H]2O[C@H](n3cnc4c(N)ncnc43)[C@H](O)[C@@H]2O1 | > 11.4 | -10.8 | -15.6% [at 2.29 µM] | 4.19 | -5.06 | > 46 | > 9.22 | inactive | inactive | 
NS(=O)(=O)c1ccc(N=Nc2c(O)c(C(=O)O)cc3ccccc23)cc1 | > 11.4 | 1.12 |  | 3.68 | 5.99 | > 46 | > 9.22 | inactive | inactive | inactive
O=C(O)[C@@H]1[C@@H]2C[C@H]([C@@H](Br)[C@H]2N2C(=O)CCC2=O)[C@@H]1C(=O)O | > 11.4 | -1.32 | -15.8% [at 2.29 µM] | 10.6 | 11.9 | > 46 | > 9.22 | inactive | inactive | 
CC(=O)O[C@H]1CC[C@@]2(C)[C@@H](CC[C@H]3[C@H]2CC(=O)[C@@]2(C)[C@@H]3C[C@H]3CC(C)=CC(=O)[C@H]32)C1 | > 11.4 | 5.01 | -9% [at 2.29 µM] | 22 | -1.11 | > 46 | > 9.22 | inactive | inactive | 
Cn1cnc([N+](=O)[O-])c1[Se]c1nc(N)nc2c1ncn2[C@@H]1O[C@@H](CO)[C@H](O)[C@@H]1O | > 11.4 | 4.67 | -12.8% [at 2.29 µM] | 8.52 | 10.6 | > 46 | > 9.22 | inactive | inactive | 
CC1=CC(=O)CC(C)(C)[C@]1(O)/C=C\C(C)=C\C(=O)O | > 11.4 | 2.59 |  | -29.1 | 2.83 | > 46 | > 9.22 | inactive | inactive | inactive
Cc1cc(=O)oc2c(OS(C)(=O)=O)c(OS(C)(=O)=O)ccc12 | > 11.4 | -3.34 |  | 5.12 | 4.16 | > 46 | > 9.22 | inactive | inactive | 0.794 µM (active)
C[C@@H](N)[C@@H](C)Cc1ccccc1 | > 11.4 | 10.1 |  | 6.03 | 15.9 | > 46 | > 9.22 | inactive | inactive | inactive
